We go through 16 compounds from PubChem BioAssay (NCATS).

Inconclusive results are not listed. Active and inactive are the calls of the source. Calls come from the whole dose curve; as a rule, active = well fitted curve in either direction with a large enough effect (not every such curve was filed as active); inconclusive = small, poorly fitted or top-dose-only effect, or another doubt; inactive = flat fitted curve, though single readings scatter.
% is set by controls: 0 for no effect and ±100 for the full control effect.

This assay can be described thus: AP1 Signaling Pathway (AID 357). To be noted: ME-180 AP-1-bla reporter, EGF-induced, beta-lactamase ratio, 5 h; at 17.2 µM (top of the series) unless noted. In short, it runs like this: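 ME-180 cells with beta-lactamase reporter under AP-1 response element, stimulated with EC50 EGF; compounds tested in titration series, 5 h at 37 °C. CCF4 substrate added 2.5 h at room temperature; 460/530 nm emission ratio gave %activity and AC50.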
For `Cc1c(N=Cc2c(O)n(C3CCCCC3)c(=O)[nH]c2=O)c(=O)n(-c2ccccc2)n1C`, the activity change, negative = inhibition is -6.37% (inactive).
The same measure for `Cn1c(=O)c2c(nc(SCCN3CCCCC3)n2Cc2ccc(Cl)cc2)n(C)c1=O`: 11.2% (inactive); for `Cc1nnc(NCc2n[nH]c(=O)c3ccccc23)c2ccccc12`: 29.7% (inactive).
The result for `COc1ccc(N2CCN(C3CC(=O)NC3=O)CC2)cc1` (stereo unspecified) reads -0.252% (inactive).
In the case of `CCc1nc2sc3c(c2c(=O)o1)CCCC3`, the activity change, negative = inhibition was -11.3% (inactive).
The same measure for `CCc1nc(NC2CCCCC2)c(C#N)c2c1COC(C)(C)C2`: 7.15% (inactive).
The result for `CCOC(=O)C1=C(CSc2nc(-c3ccncc3)ccc2C#N)OC(N)=C(C#N)C1c1cccnc1` (stereo unspecified) reads 20.1% (inactive).
The result for `CCCSc1nnc2n(-c3ccccc3OC)c(=O)c3c4c(sc3n12)CCC4` reads 3.26% (inactive).
Consider `CC(C)c1nc(NCC2CCCO2)c(C#N)c2c1COC(C)(C)C2` (stereo unspecified), for which the activity change, negative = inhibition was -26.1% (inactive).
As for `N#Cc1nc(COc2ccccc2Cl)oc1NCc1ccc(F)cc1`, the activity change, negative = inhibition was -5.24% (inactive).
The same measure for `N#CCSc1nc2c(cc1C#N)CCCCCC2`: -14.6% (inactive); for `N#CC1=C(N)N(c2ccccc2)C(c2ccccc2)C1(C#N)C#N` (stereo unspecified): -27.2% (inactive).
With `Clc1ccc(Cl)c(-c2ccc(/C=N/c3ncn[nH]3)o2)c1`, the activity change, negative = inhibition is -20.5% (inactive).
Take `Cc1ccc2nc(NCc3ccccc3)[nH]c2c1`: the activity change, negative = inhibition is 1.71% (inactive).
In the case of `COc1cccc(-c2nc(N3CCC(C)CC3)c3ccccc3n2)c1O`, the activity change, negative = inhibition was 16.6% (inactive).
Regarding `C=CCSc1nnc2n(-c3ccccc3OC)c(=O)c3c4c(sc3n12)CCC4`, the activity change, negative = inhibition was 7% (inactive).
